From PubChem BioAssay (Tox21)
A number with no mark means an inactive call. Activity calls are given as the source filed them. Calls follow the shape of the dose curve; as a rule, active = well fitted curve in the direction sought with a large enough effect in the repeat runs; inconclusive = weak or mixed curves; inactive = flat fitted curve, though single readings scatter.

Assay: qHTS assay to test for compound auto fluorescence at 535 nm (green) in HEK293 cell free culture (AID 720682)
Conditions: cell-free medium, green autofluorescence 485/535 nm, active compounds read high; series mostly up to 91.3 µM
Source text: U.S. Tox21 Program National Center for Advancing Translational Sciences [NCATS] NIH Chemical Genomics Center [NCGC] U.S. Environmental Protection Agency [EPA] National Institutes of Environmental Health Sciences [NIEHS] National Toxicology Program [NTP] U.S. Food and Drug Administration [FDA] Tox21 Assay Overview: Compound auto fluorescence often interferes with screening of the compound library against various biological targets and signaling pathways. Some of these compounds may have fluorophoric properties. Such properties may interfere with the assay outputs resulting in false positives and/or negatives. To decrease such complications and ensure the compound activities are relevant in terms of biological response, the Tox21 10K compound library was screened for auto fluorescence. From the fluorophores used as reporter signals in our screening assays, the auto fluorescence equivalencies of compounds against three fluorophores have been evaluated: Triamterene, Fluorescein and Rose Bengal sodium for blue, green and red fluorescence, respectively. The fluorescence intensities were measured using Excitation/Emission wavelengths at 405/460nm, 485/535nm and 540/590nm for blue, green and red labels, respectively. This assay includes the green fluorescence data.
Tox21 Assay Protocol Summary: 5 uL of culture medium (DMEM containing 10% FBS) per well was dispensed into black wall/clear bottom 1536-well plates using a Multidrop Combi Dispenser (ThermoFisher Scientific, Waltham, MA). After 23 nL compound or DMSO vehicle was transferred into assay plate by a pintool work station (Kalypsys, San Diego, CA), fluorescence intensities in the assay plates were measured by an Envision (PerkinElmer, Shelton, CT) plate reader using three labels for measuring blue, green and red fluorescence at […] 460, 535 and 590nm respectively.
% is scaled to controls: 0 for no effect and ±100 for the full control effect.

Row | SMILES | outcome | activity change
1 | CC(CC(C#N)(c1ccccc1)c1ccccc1)N(C)C (stereo not given) | inactive | 
2 | CC1(C)CON(Cc2ccccc2Cl)C1=O | inactive | 
3 | C1CCC(C2CCCCC2)CC1 | inactive | 
4 | N#Cc1ccncc1 | inactive | 
5 | Cc1ncc(CNC(=O)N(CCCl)N=O)c(N)n1 | inactive | 
6 | Nc1cc2c3c(c1)C(c1ccccc1)=N[C@@H](NC(=O)c1cccnc1)C(=O)N3CC2 | inactive | 
7 | Cc1cccc(C#N)c1 | inactive | 
8 | O=C(Cc1ccccc1)OCc1ccccc1 | inactive | 
9 | CC(C)CC#N | inactive | 
10 | Nc1n[nH]c(N)n1 | inactive | 
11 | CCOC(=O)/C=C(C)/C=C/C[C@@H](C)CCCC(C)C | inactive | 
12 | C[N+](=O)[O-] | inactive | 
13 | CCC1(c2ccccc2)C(=O)NC(=O)NC1=O | inactive | 
14 | C[C@@H]1CN(C2CCC(C#N)(c3ccc(F)cc3)CC2)CC[C@]1(C(=O)O)c1ccccc1 (stereo not given in full) |  | -0.0185% [at 18.6 µM]
15 | CC(=O)C(Cl)Cl | inactive | 
16 | N#Cc1c(Cl)cccc1Cl | inactive | 
17 | COC(=O)C(C)Oc1ccc(Oc2ccc(Cl)cc2Cl)cc1 (stereo not given) | inactive | 
18 | CC(C)CC(N(C)C)C1(c2ccc(Cl)cc2)CCC1 (stereo not given) | inactive | 
19 | CCCSP(=S)(OCC)Oc1ccc(Cl)cc1Cl (stereo not given) | inactive | 
20 | OCCSCSCCO | inactive | 

Row | SMILES | outcome | activity change
21 | COc1cc(C[C@@H](C)N)c(OC)cc1C | inactive | 
22 | O=[N+]([O-])c1ccc(CBr)cc1 | inactive | 
23 | Cc1coc2c1CCC(C)C2 (stereo not given) | inactive | 
24 | CN(N=O)C(N)=O | inactive | 
25 | O=C(Nc1ccccc1)N(Cc1ccc(Cl)cc1)C1CCCC1 | inactive | 
26 | CN1CCN(C(=O)O[C@H]2c3nccnc3C(=O)N2c2ccc(Cl)cn2)CC1 | inactive | 
27 | CC(C)[N+](=O)[O-] | inactive | 
28 | CC1CCC(=O)O1 (stereo not given) | inactive | 
29 | CCC(Cl)[N+](=O)[O-] (stereo not given) | inactive | 
30 | CCOC(=O)NC(=S)Nc1ccccc1NC(=S)NC(=O)OCC | inactive | 
31 | O=C(O)C(Br)CBr (stereo not given) | inactive | 
32 | O=S(=O)(O)C(F)(F)C(F)(F)C(F)(F)C(F)(F)C(F)(F)C(F)(F)F | inactive | 
33 | CCC#N | inactive | 
34 | ClCCOCOCCCl | inactive | 
35 | CNC(=O)Oc1c(C(C)(C)C)cc(C)cc1C(C)(C)C | inactive | 
36 | CC(C)(C)C(=O)C(Oc1ccc(Cl)cc1)n1cncn1 (stereo not given) | inactive | 
37 | CCS(=O)(=O)C(C)(C)S(=O)(=O)CC | inactive | 
38 | NC1=NC(=O)C(c2ccccc2)O1 (stereo not given) | inactive | 
39 | CCC(C)n1c(=O)[nH]c(C)c(Br)c1=O (stereo not given) | inactive | 
40 | Fc1ccc(C2(Cn3cncn3)OC2c2ccccc2Cl)cc1 (stereo not given) | inactive | 
